The list is not random: actives were taken first. Their share in the collection is about 8.3%.
Lassa entry inh: qHTS for Inhibitors of binding or entry into cells for Lassa Virus. Lassa virus pseudotype entry inhibition, cell reporter. Potency, µM (top dose mostly 37.9 µM), hits mostly inhibitors. actives 1.2% (n = 300,000); calls by dose curve; tested in HEK293 cells; further: nearly all actives have a fitted effect of over 50% in size
FMDV inh: High Throughput Screening for Foot and Mouth Disease Virus Antivirals; FMDV antiviral cell-based qHTS; AID 1159524, 2015; actives 1.2% (n = 410,000); Potency, µM (series often up to 57.9 µM), actives largely listed as inhibitors; calls by dose curve; tested in HEK293T cells; further: read-out not given here; nearly all actives have a fitted effect of over 45% in size
HCMV inh: qHTS Assay for inhibitors of the human cytomegalovirus (HCMV). HFF cells, HCMV-luciferase reporter, 72 h; active compounds read low. activity change, negative = inhibition, % at 57.5 µM. actives 4.5% (n = 410,000); in the data active means activity change below about -60%; inconclusive means no clear call, values can overlap the other calls; inactive means above about -39%
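Two compound doses tested in HFFs infected with HCMV-luciferase, MOI 1 PFU/cell, 72 h at 37C. Lysate luminescence read with OneGlo; data normalized against buffer-only and 10uM Salinomycin inhibitor controls.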
FBPA Giardia inh: qHTS Assay for Inhibitors of Fructose-1,6-bisphosphate Aldolase from Giardia Lamblia; purified Giardia FBPA; Potency, µM (series often up to 59.6 µM), usual class: inhibitors; actives 0.71% (n = 290,000); AID 2451, 2010; further: nearly all actives have a fitted effect of over 55% in size
Target sequence (A8B2U2 whole entry, looked up): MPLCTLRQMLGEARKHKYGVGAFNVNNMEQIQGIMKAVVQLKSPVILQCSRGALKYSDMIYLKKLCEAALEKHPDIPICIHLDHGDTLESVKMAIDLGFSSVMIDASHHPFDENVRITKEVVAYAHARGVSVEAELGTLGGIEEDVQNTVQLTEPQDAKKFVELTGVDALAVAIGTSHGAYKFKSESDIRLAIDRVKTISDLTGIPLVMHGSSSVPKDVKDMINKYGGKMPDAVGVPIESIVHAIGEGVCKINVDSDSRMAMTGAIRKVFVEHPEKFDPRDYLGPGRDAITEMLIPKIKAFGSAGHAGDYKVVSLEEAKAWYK
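40 nM FBPA preincubated 10 min at RT with compound (up to 57.5 uM final), then substrate plus GAPDH/TPI/NAD/arsenate coupling and diaphorase/resazurin added. Fluorescence read after 20 min at RT, 525/598 nm.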
HCV inh: qHTS Assay for Inhibitors of Hepatitis C Virus (HCV); Huh7.5.1 HCVcc-Cre infection, luciferase reporter, 44 h; Potency, µM (series often up to 41.8 µM), hits mostly inhibitors; actives 3.4% (n = 340,000); AID 651820, 2012
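HCVcc-Cre virus at an moi near 0.5 was added right after compound to cells cultured 4 h from seeding (1,000 cells/well). Luciferase activity was determined 44 h later, 15 min after substrate addition at RT.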
MARV entry inh: qHTS for inhibitors of binding or entry into cells for Marburg Virus; Marburg virus pseudotyped entry inhibition, cell reporter; Potency, µM (titrated, usually from 37.8 µM), usual class: inhibitors; actives 1.8% (n = 300,000); AID 540276, 2011; calls by dose curve; tested in HEK293 cells
Large screens that a line does not name were inactive; ! = a repeat was not active. Unless noted, the call rests on the fitted dose curve; in most records, active means well fitted curve in the direction sought with a large enough effect; inconclusive means small, poorly fitted or top-dose-only effect, or another doubt; inactive means no such curve, though single readings can be large; an effect the other way counts as inactive or inconclusive.

COc1cnc(-c2ccccn2)nc1Oc1ccccc1Cl	HCV inh inconclusive
COCCn1c(=O)[nH]c2cc(C(=O)N3CCN(c4cccc(Cl)c4)CC3)ccc2c1=O	Lassa entry inh inconclusive, FMDV inh inconclusive, HCV inh inconclusive, MARV entry inh inconclusive
COc1ccc(-c2nc3ccc([N+](=O)[O-])cc3[nH]2)cc1	Lassa entry inh 8.9µM, MARV entry inh inconclusive
C=CCn1c(=O)[nH]c2cc(C(=O)N3CCN(c4cccc(Cl)c4)CC3)ccc2c1=O	FMDV inh 28µM, MARV entry inh inconclusive
CC(C)ON([C@@H](C(=O)NO)C(C)C)S(=O)(=O)c1ccc(-c2ccccc2)cc1	Lassa entry inh 3.7µM, MARV entry inh 5.2µM (no result: FMDV inh, HCMV inh, FBPA Giardia inh, HCV inh)
COc1ccc(O[C@@H]2[C@H](O)CO[C@H]2/C=C/C#Cc2ccccc2)cc1	none (no result: Lassa entry inh, FMDV inh, HCMV inh, FBPA Giardia inh, HCV inh)
COc1ccc(CN2C(=O)c3ccccc3C(/C=N\OCc3ccc(F)cc3)C2=O)cc1 (stereo not drawn)	FMDV inh inconclusive, HCMV inh -91
O=C(c1cnn2cccnc12)N1CCOc2ccc(C(O)C(c3ccccc3)c3ccccc3)cc2C1 (stereo not drawn)	none (no result: Lassa entry inh, HCMV inh, FBPA Giardia inh, HCV inh, MARV entry inh)
COC(=O)C1=C(c2ccc(F)cc2OCc2ccccc2)C[C@@H]2CC[C@H]1N2C(=O)NCc1ccc2c(c1)OCO2	HCV inh 10µM (no result: Lassa entry inh, FBPA Giardia inh, MARV entry inh)
CCCOc1ccc(C(=O)Nc2ccc(S(=O)(=O)N3C[C@@H]4C[C@@H](C3)c3cccc(=O)n3C4)cc2)cc1	HCV inh 3.2µM (no result: Lassa entry inh, FBPA Giardia inh)
COc1cnc(-c2ccccn2)nc1NC(C)C	Lassa entry inh inconclusive, HCMV inh -101, FBPA Giardia inh inconclusive, HCV inh inconclusive, MARV entry inh 11µM
CCN(CCN(C)C)C(=O)C1CCN(S(=O)(=O)c2c(C)noc2/C=C/c2ccccc2F)CC1	Lassa entry inh inconclusive, HCMV inh -99!, HCV inh inconclusive (no result: FBPA Giardia inh, MARV entry inh)
O=[N+]([O-])c1ccc2nc(-[n+]3c(-c4ccccc4)cc(-c4ccccc4)cc3-c3ccccc3)[nH]c2c1	Lassa entry inh 23µM, HCV inh inconclusive, MARV entry inh inconclusive (no result: HCMV inh)
FC(F)(F)c1cccc(Sc2cc(C(F)(F)F)nc(-c3ccccn3)n2)c1	FMDV inh inconclusive, MARV entry inh inconclusive
COc1ccc(S(=O)(=O)N2CC3CC(C2)c2cccc(=O)n2C3)cc1 (stereo not drawn)	HCMV inh -65
COC(=O)C1=C(c2ccc(F)cc2OCc2ccccc2)C[C@@H]2CC[C@H]1N2C(=O)NCc1ccccc1	none (no result: Lassa entry inh, FBPA Giardia inh, MARV entry inh)
CC(C)Cc1nc2cc(NS(=O)(=O)N(C)C)cc(C(=O)N3CCc4ccccc4C3)c2n1C	none (no result: Lassa entry inh, HCMV inh, FBPA Giardia inh, HCV inh, MARV entry inh)
CSc1nc(N)c2ncn([C@@H]3O[C@H](COP(=O)(O)OP(=O)(O)OP(=O)(O)O)[C@H](O)[C@H]3O)c2n1	MARV entry inh inconclusive (no result: Lassa entry inh, FMDV inh, HCMV inh, HCV inh)
O=C(/C=C/c1ccc(N2CCCCC2)c([N+](=O)[O-])c1)c1ccc(S(=O)(=O)N2CCCC2)cc1	FMDV inh 20µM, MARV entry inh inconclusive
CC(C)(C)c1ccc(S(=O)(=O)N2CC3CC(C2)c2cccc(=O)n2C3)cc1 (stereo not drawn)	none (no result: FMDV inh)
COc1cnc(-c2ccccn2)nc1Oc1ccc(Cl)cc1	FBPA Giardia inh inconclusive, HCV inh inconclusive
COc1cccc(N2CCN(C(=O)c3ccc4c(=O)n(CCc5ccccc5)c(=O)[nH]c4c3)CC2)c1	FMDV inh 20µM (no result: FBPA Giardia inh, HCV inh)
O=[N+]([O-])c1ccc2nc(-c3ccncc3)[nH]c2c1	none (no result: Lassa entry inh, MARV entry inh)
C=CCn1c(=O)[nH]c2cc(C(=O)N3CCN(c4cc(C)ccc4C)CC3)ccc2c1=O	none
COC(=O)C1=C(c2cccc(OCc3ccccc3)c2)C[C@@H]2CC[C@H]1N2C(=O)NCc1ccc(C(F)(F)F)cc1	HCMV inh inconclusive, HCV inh 10µM (no result: Lassa entry inh, FBPA Giardia inh, MARV entry inh)
COc1ccc(CN2C(=O)c3ccccc3C(/C=N/OCc3ccc(Cl)cc3)C2=O)cc1 (stereo not drawn)	MARV entry inh inconclusive
Cc1ccc(Sc2cc(C)nc(-c3ccccn3)n2)cc1	Lassa entry inh inconclusive, HCMV inh -76, HCV inh inconclusive
CCOC(=O)c1ccccc1NC(=O)CN(c1ccccc1)S(=O)(=O)c1ccc(OCC)cc1	HCMV inh inconclusive (no result: FBPA Giardia inh, HCV inh)

Screens as filed in PubChem BioAssay.
